# Measured values taken from PubChem BioAssay (NCI).
# About 83,000 compounds went through this panel and 20% of them were active in at least one assay; those are over-represented in the sample as a whole.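 Interpretation: 100, growth as untreated; towards 0, rising growth inhibition; 0, no net growth; 0 to -100, cell death. Compounds scoring below 10 were considered active.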 A number with no mark means an inactive call. Active and inactive are the calls of the source.
# System: KM12 colon
# Experiment: NCI-60 one-dose screen, 48 h (100 = growth as untreated, 0 = no growth, -100 = all killed)
# Conditions: 10 µM unless noted
row,SMILES,growth
1,N#C/C(=C\c1ccc(-c2ccc(Br)cc2)o1)c1nc(-c2cccs2)cs1,95.9%
2,Cc1cc(C=O)c(C)c2c1[nH]c1ccccc12,108%
3,CCCCC[C@H]1C/C=C2/C(=O)C=C[C@@H]2C/C=C\CCCC(=O)O[C@@H](CCCCC)C/C=C2/C(=O)C=C[C@@H]2C/C=C\CCCC(=O)O1,-86.3% (active)
4,Cn1nc(-c2ccccc2)c2c(-c3ccccc3)onc2c1=O,33.7%
5,CCN1CCN(C(=O)[C@]23CCC(C)(C)C[C@@H]2C2=CC[C@@H]4[C@@]5(C)C/C(=C/c6cccnc6)C(=O)C(C)(C)[C@@H]5CC[C@@]4(C)[C@]2(C)CC3)CC1,33.8%
6,COc1ccc2c(c1)c(-c1nc(-c3cn(C)c4ncccc34)cs1)cn2CCN,45%
7,Cc1oc(-c2ccccc2Cl)cc1C(=O)Nc1ccc(S(N)(=O)=O)cc1,101%
8,Cn1c(/C(C#N)=C/c2ccc3ccccc3c2)cc2ccccc21,15.1%
9,CCSc1ncnc2c1ncn2C1OC(CO)C(O)C1O (centres undefined),11.8%
10,CCCCN1CCCCn2c1nc1c2c(=O)n(C)c(=O)n1C,101%
11,CC(C)(C)c1cc(-n2c(-c3ccc(Cl)cc3)nc3cc(C(=O)Nc4ccc(Cl)cc4)ccc32)n[nH]1,25.9%
12,NC(=O)NCC1CCCCC1,102%
13,CC(=O)N1N=C(c2ccc(C)cc2)CC1c1ccc(Oc2ccc(Br)cc2)cc1 (centres undefined),85.5%
14,O=C(/C=C/c1cccc2ccccc12)Nc1ncc(Cc2ccccc2)s1,15.8%
15,COc1ccc2c(c1)C(Br)=C(CCO)C2c1ccccc1 (centres undefined),42.8%
16,C=C1C(=O)O[C@H]2[C@H]1CC/C(Cn1cc(-c3ccc(F)cc3)nn1)=C\CC[C@@]1(C)O[C@@H]21,54.6%
17,OCC1OC(n2cnc3c(Cl)ncnc32)CC1O (centres undefined),107%
18,Cn1cc(-c2csc(-c3cn(CCN)c4ccccc34)n2)c2cccnc21,46.3%
19,COc1cc(/C=C2\C(=O)N(CC(O)COc3cc(O)c4c(=O)cc(-c5ccccc5)oc4c3)c3ccccc32)cc(OC)c1O (centres undefined),82%
20,C=C(C)[C@@H]1CC[C@]2(C(=O)O)CC[C@]3(C)[C@H](CC[C@@H]4[C@@]5(C)C/C(=C/c6ccc(OC)cc6)C(=O)C(C)(C)[C@@H]5CC[C@]43C)[C@@H]12,21.3%

row,SMILES,growth
1,O=C1c2cccc3cccc(c23)C(=O)N1CC#Cc1ccc2c3c(cccc13)C(=O)N(CCO)C2=O,101%
2,CN1CCN(CCOc2ccc(-c3cnc4c(-c5ccccc5F)cnn4c3)cc2)CC1,9.44% (active)
3,CCN(CC)CCCCCCNc1ccnc2cc(Cl)ccc12,84.9%
4,C/C(Cc1ccc(Cl)cc1)=C(/c1ccc(Cl)cc1)c1ccc(OCCN2CCCC2)cc1,53.8%
5,Cc1ccc(N(CC(=O)Nc2ccc(S(=O)(=O)N3CCC(N4CCCC4)CC3)cc2)S(=O)(=O)c2ccc(Cl)cc2)cc1,24.5%
6,Cn1cc(-c2csc(-c3c[nH]c4ccccc34)n2)c2cccnc21,32.5%
7,C(=C\c1c[nH]c2ccccc12)/c1ccc2ccccc2n1,52.4%
8,COc1cccc(-c2nn(-c3ccccc3)cc2-c2ccnc(NCCCNS(=O)(=O)c3ccc(Cl)cc3)c2)c1,38.9%
9,Cc1ccncc1C(=O)O,98.6%
10,Cc1cccc(C)c1NC(=O)CSC(=S)N1CCN(CCOCCO)CC1,98.5%
11,Cc1cc(Cl)nc(N(CCNc2ccnc3cc(Cl)ccc23)Cc2ccco2)n1,59.5%
12,COC(=O)[C@]12CC[C@@H](C)[C@H](C)[C@@H]1C1=CC[C@@H]3[C@@]4(C)C[C@@H](O)[C@H](O)[C@@](C)(CO)C4=CC[C@@]3(C)[C@]1(C)CC2,-70.8% (active)
13,Fc1ccc2nc(-c3cc(-c4ccc5c(c4)OCO5)n[nH]3)[nH]c2c1,16.1%
14,COc1cc2[nH]c(C(=O)c3cc(OC)c(OC)c(OC)c3)c(N)c2cc1C#CCO,10.8%
15,COc1ccc(-c2cc(-c3cccs3)n(N=O)c(=O)c2C#N)cc1,109%
16,Cc1ccc(Sc2sc(-c3ccccc3)nc2[P+](c2ccccc2)(c2ccccc2)c2ccccc2)cc1,-37.6% (active)
17,NS(=O)(=O)c1ccc(CCNC(=O)/C=C/c2ccc(Cl)cc2)cc1,98.6%
18,Cc1cc2nc3c4cc(Cl)ccc4n(CCN(C)C)c3nc2cc1C,19.1%
19,Cc1ccc(S(=O)(=O)Nc2ccc(-c3cc(-c4cccc(F)c4)c(C#N)c(N)n3)cc2)cc1,46.7%
